Measured values from the supplement of paper PMC10849652.
About 7,900 targets were measured; listed, in parts, are those with a hit and a random draw of the rest. About 0.6% of all pairs of compound and target were hits. A number with no mark means an inactive call.

Legend:
Experiment in all cases: log2 fold change, soluble protein after heating vs DMSO (PISA); higher = thermal stabilisation; K562 cells, 10 uM, 30 min; active = over 0.2 and 3.5 SD of the protein, either way, in both replicates (recomputed)
[1] = compound: CS(=O)(=O)c1ccc(-c2cnc(N)c(C(=O)Nc3ccccc3)n2)cc1
Summary of the method: (§1)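 Soluble protein was defined as the supernatant after 21,000xg for 90 min. It came from K562 cells at 2×10^6 cells/mL given 10 μM compound for 30 min, heated in aliquots for 3 min across 48°C-58°C, pooled, and extracted in PBS with 0.5% NP-40 at 4°C, and was quantified by TMTpro 16plex LC-MS/MS with equalised channel sums. Thermal stability against control samples, from duplicates, is reported as log2 fold change.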

crizotinib = compound: C[C@@H](Oc1cc(-c2cnn(C3CCNCC3)c2)cnc1N)c1c(Cl)ccc(F)c1Cl [crizotinib]
Summary of the method: as §1

[2] = compound: C[C@@H]1COCCN1C2=NC(=NC(=C2)C3(CC3)S(=O)(=O)C)C4=C5C=CNC5=CC=C4
Summary of the method: as §1

[3] = compound: C[C@H](C1=CC=C(C=C1)C(=O)NC2=C3C=CNC3=NC=C2)N
Summary of the method: as §1

duvelisib = compound: C[C@H](Nc1ncnc2nc[nH]c12)c1cc2cccc(Cl)c2c(=O)n1-c1ccccc1 [duvelisib]
Summary of the method: as §1

gandotinib = compound: Cc1cc(Nc2cc(CN3CCOCC3)c3nc(C)c(Cc4ccc(Cl)cc4F)n3n2)n[nH]1 [gandotinib]
Summary of the method: as §1

tozasertib = compound: Cc1cc(Nc2cc(N3CCN(C)CC3)nc(Sc3ccc(NC(=O)C4CC4)cc3)n2)n[nH]1 [tozasertib]
Summary of the method: as §1

[4] = compound: Cc1cc(SCc2sc(-c3ccc(C(F)(F)F)cc3)nc2C)ccc1OCC(=O)O
Summary of the method: as §1

doramapimod = compound: Cc1ccc(-n2nc(C(C)(C)C)cc2NC(=O)Nc2ccc(OCCN3CCOCC3)c3ccccc23)cc1 [doramapimod]
Summary of the method: as §1

ispinesib = compound: Cc1ccc(C(=O)N(CCCN)[C@@H](c2nc3cc(Cl)ccc3c(=O)n2Cc2ccccc2)C(C)C)cc1 [ispinesib]
Summary of the method: as §1

Sequence of UniProt Q14320 (Q14320 whole entry, looked up): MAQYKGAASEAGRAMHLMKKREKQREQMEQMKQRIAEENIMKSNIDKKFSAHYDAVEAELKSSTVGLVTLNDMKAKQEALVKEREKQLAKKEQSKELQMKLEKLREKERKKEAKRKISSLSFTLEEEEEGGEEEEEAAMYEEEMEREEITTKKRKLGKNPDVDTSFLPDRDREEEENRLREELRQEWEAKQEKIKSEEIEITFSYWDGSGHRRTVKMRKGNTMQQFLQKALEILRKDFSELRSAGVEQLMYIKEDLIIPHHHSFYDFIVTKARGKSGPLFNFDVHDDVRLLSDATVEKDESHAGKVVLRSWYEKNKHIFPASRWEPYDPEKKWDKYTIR
Sequence of UniProt Q92556 (Q92556 whole entry, looked up): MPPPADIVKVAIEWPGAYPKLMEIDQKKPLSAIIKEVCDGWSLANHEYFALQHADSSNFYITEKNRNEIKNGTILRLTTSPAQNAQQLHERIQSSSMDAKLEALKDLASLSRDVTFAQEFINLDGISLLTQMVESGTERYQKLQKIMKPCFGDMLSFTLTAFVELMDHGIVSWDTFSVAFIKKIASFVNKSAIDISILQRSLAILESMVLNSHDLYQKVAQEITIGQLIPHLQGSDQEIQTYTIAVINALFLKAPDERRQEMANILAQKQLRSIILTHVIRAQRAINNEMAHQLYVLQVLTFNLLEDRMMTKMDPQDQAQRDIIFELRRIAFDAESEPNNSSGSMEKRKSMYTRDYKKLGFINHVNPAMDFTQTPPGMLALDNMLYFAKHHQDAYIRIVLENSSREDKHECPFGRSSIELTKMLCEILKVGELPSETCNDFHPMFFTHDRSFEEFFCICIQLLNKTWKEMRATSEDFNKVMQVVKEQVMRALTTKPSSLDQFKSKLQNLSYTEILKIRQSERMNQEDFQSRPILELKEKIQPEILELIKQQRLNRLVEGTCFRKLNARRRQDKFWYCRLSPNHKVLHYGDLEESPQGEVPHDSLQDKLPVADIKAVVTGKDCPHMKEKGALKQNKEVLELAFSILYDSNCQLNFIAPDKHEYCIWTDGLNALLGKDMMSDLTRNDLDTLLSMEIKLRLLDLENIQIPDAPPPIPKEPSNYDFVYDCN
Sequence of UniProt Q13409 (Q13409 whole entry, looked up): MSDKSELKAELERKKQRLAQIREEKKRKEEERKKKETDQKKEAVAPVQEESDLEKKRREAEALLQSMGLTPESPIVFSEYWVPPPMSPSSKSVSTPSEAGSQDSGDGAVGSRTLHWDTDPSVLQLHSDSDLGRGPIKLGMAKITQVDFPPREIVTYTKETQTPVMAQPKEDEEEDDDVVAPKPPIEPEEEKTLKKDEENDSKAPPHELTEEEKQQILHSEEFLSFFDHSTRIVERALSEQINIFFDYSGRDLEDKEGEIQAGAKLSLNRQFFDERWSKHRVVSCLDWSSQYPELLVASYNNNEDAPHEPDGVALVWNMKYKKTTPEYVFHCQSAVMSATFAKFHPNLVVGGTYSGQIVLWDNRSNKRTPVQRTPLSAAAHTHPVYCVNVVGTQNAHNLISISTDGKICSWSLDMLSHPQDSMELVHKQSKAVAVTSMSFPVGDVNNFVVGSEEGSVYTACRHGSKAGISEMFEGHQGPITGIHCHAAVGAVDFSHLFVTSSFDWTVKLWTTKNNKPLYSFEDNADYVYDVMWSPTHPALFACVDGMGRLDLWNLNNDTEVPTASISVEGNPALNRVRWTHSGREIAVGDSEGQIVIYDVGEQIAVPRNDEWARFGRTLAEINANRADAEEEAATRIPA
Sequence of UniProt O60573 (O60573 whole entry, looked up): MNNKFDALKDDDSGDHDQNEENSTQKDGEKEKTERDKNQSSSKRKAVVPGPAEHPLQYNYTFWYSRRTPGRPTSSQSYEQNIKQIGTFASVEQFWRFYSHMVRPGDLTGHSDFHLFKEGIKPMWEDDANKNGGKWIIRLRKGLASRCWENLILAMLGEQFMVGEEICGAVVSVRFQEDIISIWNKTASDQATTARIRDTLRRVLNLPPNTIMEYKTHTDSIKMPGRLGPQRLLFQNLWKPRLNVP
Sequence of UniProt Q96FC9 (Q96FC9 whole entry, looked up): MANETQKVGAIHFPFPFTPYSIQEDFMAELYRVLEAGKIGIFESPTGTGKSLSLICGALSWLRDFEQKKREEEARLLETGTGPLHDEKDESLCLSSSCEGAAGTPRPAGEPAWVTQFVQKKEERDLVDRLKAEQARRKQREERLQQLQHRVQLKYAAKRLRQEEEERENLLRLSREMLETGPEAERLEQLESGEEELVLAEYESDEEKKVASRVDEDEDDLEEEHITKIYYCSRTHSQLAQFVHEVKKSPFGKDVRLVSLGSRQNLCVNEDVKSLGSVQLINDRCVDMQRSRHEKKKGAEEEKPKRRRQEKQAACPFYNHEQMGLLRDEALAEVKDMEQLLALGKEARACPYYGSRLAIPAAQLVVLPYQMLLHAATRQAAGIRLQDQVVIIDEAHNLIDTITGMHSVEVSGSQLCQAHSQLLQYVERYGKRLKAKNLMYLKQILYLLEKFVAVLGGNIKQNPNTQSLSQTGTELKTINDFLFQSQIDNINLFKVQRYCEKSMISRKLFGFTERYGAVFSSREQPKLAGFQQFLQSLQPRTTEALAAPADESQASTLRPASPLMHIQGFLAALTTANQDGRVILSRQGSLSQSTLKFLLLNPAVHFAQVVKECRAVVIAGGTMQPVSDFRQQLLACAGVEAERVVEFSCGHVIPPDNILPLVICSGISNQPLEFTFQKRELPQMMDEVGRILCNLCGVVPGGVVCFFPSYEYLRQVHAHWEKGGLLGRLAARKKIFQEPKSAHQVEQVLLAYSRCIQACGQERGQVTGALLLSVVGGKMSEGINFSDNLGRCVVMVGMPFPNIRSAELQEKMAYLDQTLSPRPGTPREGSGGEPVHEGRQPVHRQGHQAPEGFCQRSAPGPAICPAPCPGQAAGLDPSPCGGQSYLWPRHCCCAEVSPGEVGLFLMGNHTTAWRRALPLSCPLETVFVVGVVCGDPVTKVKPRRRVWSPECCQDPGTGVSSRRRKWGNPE
Sequence of UniProt Q0VG06 (Q0VG06 whole entry, looked up): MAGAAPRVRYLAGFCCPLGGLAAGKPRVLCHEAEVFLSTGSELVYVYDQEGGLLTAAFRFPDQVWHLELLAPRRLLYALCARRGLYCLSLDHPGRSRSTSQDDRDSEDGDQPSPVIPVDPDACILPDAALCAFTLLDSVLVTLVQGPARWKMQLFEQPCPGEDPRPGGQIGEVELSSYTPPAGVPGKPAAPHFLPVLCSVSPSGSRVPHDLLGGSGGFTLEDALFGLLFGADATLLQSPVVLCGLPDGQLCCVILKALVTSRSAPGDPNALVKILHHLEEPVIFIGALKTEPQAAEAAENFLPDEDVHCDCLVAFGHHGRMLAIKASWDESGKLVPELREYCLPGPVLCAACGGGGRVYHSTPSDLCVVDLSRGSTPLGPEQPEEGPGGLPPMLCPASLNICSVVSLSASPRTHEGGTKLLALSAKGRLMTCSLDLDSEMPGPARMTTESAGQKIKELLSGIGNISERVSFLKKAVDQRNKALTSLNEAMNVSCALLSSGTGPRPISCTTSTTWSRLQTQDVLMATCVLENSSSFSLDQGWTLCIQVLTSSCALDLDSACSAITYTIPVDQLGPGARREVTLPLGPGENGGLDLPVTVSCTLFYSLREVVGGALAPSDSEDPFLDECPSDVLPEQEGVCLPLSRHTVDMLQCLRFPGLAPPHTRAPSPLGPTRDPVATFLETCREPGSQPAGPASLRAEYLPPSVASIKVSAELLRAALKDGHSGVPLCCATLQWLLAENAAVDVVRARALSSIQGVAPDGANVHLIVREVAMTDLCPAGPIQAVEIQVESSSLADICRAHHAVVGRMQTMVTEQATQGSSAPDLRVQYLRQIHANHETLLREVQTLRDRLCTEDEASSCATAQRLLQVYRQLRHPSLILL
Sequence of UniProt O43237 (O43237 whole entry, looked up): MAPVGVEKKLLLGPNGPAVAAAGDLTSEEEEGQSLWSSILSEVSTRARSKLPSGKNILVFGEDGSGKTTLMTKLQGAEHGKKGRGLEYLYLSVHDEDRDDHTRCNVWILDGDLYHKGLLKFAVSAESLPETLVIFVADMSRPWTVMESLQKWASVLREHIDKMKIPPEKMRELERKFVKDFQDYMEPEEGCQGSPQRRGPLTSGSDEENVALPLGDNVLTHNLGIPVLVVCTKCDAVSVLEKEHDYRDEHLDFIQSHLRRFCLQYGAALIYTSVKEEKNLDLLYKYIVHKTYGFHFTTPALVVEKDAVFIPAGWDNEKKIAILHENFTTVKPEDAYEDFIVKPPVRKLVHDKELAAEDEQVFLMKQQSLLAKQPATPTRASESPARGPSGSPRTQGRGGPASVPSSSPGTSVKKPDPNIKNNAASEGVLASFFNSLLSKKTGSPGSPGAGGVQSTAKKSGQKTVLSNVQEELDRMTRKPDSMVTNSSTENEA
Sequence of UniProt P11182 (P11182 whole entry, looked up): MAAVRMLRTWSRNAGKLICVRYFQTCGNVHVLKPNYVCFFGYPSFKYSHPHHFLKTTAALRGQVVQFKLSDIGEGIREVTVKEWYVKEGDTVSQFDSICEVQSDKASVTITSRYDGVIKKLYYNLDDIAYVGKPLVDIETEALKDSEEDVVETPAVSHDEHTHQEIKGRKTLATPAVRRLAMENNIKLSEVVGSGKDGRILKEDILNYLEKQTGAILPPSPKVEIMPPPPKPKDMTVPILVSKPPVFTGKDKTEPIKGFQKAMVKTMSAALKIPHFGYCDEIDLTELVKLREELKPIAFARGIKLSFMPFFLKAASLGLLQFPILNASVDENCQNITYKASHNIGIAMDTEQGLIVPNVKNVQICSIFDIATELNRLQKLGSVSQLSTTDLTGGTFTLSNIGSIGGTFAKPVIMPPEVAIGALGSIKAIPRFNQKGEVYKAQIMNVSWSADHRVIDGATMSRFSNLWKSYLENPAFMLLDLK

Target | log2 fold change [1] | log2 fold change (crizotinib) | log2 fold change [2] | log2 fold change [3] | log2 fold change (duvelisib) | log2 fold change (gandotinib) | log2 fold change (tozasertib) | log2 fold change [4] | log2 fold change (doramapimod) | log2 fold change (ispinesib)
DYNC1LI2 (UniProt O43237) | 0.025 | 0.079 | -0.283 | 0.393 | -0.049 | 0.235 | 0.018 | 0.054 | -0.121 | -0.026
EIF4E2 (UniProt O60573) | 0.151 | -0.018 | -0.027 | 0.085 | 0.037 | – | 0.044 | 0.07 | -0.069 | -0.087
DBT (UniProt P11182) | -0.024 | -0.01 | -0.014 | 0.054 | 0.04 | 0.005 | 0.038 | -0.042 | 0.029 | 0.009
ELMO1 (UniProt Q92556) | 0.06 | -0.019 | 0 | – | 0.163 | – | – | -0.043 | 0.033 | -0.299
DDX11 (UniProt Q96FC9) | 0.02 | -0.01 | -0.144 | – | 0.05 | – | -0.068 | 0.015 | 0.224 | 0.012
DYNC1I2 isoform 2 (UniProt Q13409) | 0.185 | -0.05 | -0.02 | -0.647 (active) | – | – | 0.044 | – | -0.079 | 0.06
FAAP100 (UniProt Q0VG06) | -0.043 | -0.027 | 0.142 | -0.051 | 0.041 | -0.096 | -0.023 | -0.077 | 0.033 | -0.006
FAM50A (UniProt Q14320) | 0.009 | 0.129 | 0.026 | -0.06 | -0.03 | 0.147 | 0.089 | 0.092 | -0.061 | 0.095
